# Key:
# Experiment in all cases: PBM binding z-score (relative to random genomic background probes); higher = stronger binding; sequences stand for … in GC…GCGATTGACAGCGTAGAATGAAGG
# [1] = system: PPARg:RXRa DBDmut IVT, anti-RXR (DBD mutation: RXRa K156A/R161A, NR concentration 270 nM, RXRa partner concentration 90 nM)
# Method in brief: (§1)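 Ligand-free nuclear receptor dimers were bound for 1 h to custom Agilent 4×180K protein-binding microarrays. Detection used antibodies against each partner (one per run). Binding z-scores rest on regression-normalized fluorescence, with random background probes as the reference.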
# [2] = system: PPARg:RXRa IVT, anti-PPARg (NR concentration 270 nM, RXRa partner concentration 90 nM)
# Method in brief: as §1
# [3] = system: PPARg DBDmut:RXRa IVT, anti-PPARg (DBD mutation: PPARg1 K132A/R137A, NR concentration 270 nM, RXRa partner concentration 90 nM)
# Method in brief: as §1
# [4] = system: PPARg DBDmut IVT, anti-PPARg (DBD mutation: PPARg1 K132A/R137A, NR concentration 270 nM)
# Method in brief: as §1
# [5] = system: PPARg homodimer (NR concentration 180 nM)
# Method in brief: as §1
# [6] = system: PXR:RXRa (NR concentration 270 nM, RXRa partner concentration 90 nM)
# Method in brief: as §1
# [7] = system: PXR homodimer (NR concentration 270 nM)
# Method in brief: as §1
# [8] = system: RARa:RXR (NR concentration 270 nM, RXRa partner concentration 90 nM)
# Method in brief: as §1
# [9] = system: RARa homodimer (NR concentration 270 nM)
# Method in brief: as §1
# [10] = system: RARb:RXRa (NR concentration 270 nM, RXRa partner concentration 90 nM)
# Method in brief: as §1
# [11] = system: RARb homodimer (NR concentration 270 nM)
# Method in brief: as §1
# [12] = system: RARg:RXRa (NR concentration 270 nM, RXRa partner concentration 90 nM)
# Method in brief: as §1
# [13] = system: RARg homodimer (NR concentration 270 nM)
# Method in brief: as §1
# [14] = system: RXRa DBDmut IVT, anti-RXR (DBD mutation: RXRa K156A/R161A, NR concentration 90 nM)
# Method in brief: as §1
# [15] = system: RXRa homodimer (NR concentration 180 nM)
# Method in brief: as §1
# [16] = system: THRa:RXRa (NR concentration 90 nM, RXRa partner concentration 90 nM)
# Method in brief: as §1
# [17] = system: THRa homodimer (NR concentration 90 nM)
# Method in brief: as §1
# [18] = system: VDR homodimer (NR concentration 270 nM)
# Method in brief: as §1
Sequence,PBM binding z-score [1],PBM binding z-score [2],PBM binding z-score [3],PBM binding z-score [4],PBM binding z-score [5],PBM binding z-score [6],PBM binding z-score [7],PBM binding z-score [8],PBM binding z-score [9],PBM binding z-score [10],PBM binding z-score [11],PBM binding z-score [12],PBM binding z-score [13],PBM binding z-score [14],PBM binding z-score [15],PBM binding z-score [16],PBM binding z-score [17],PBM binding z-score [18]
TTACCAAGGTGAAAGGTCGTTCATGCACGCCTTG,2.97,5.04,0.222,0.115,1.16,3.93,0.838,5.63,0.139,3.06,2.8,4.33,2.27,0.778,5.93,3.24,0.876,1.96
TCTCGGAGGACACGAAGGTCAGTGCTTTCCAGAG,1.42,1.08,-0.7,-0.641,0.926,1.54,0.566,1.52,-0.39,3.29,3.9,2.87,3.49,0.969,1.47,2.73,1.06,1.39
CCTTACGGGTCCAGGTTATAGCACGGGTGGTACG,-1.08,-0.342,-0.7,-1.74,-0.0235,-0.402,-0.186,-0.536,0.162,0.245,0.293,-0.0416,0.158,-0.824,0.106,0.171,0.291,0.862
TCATATAGGTAAATGCTACGTGAAAGTCCGATCT,3.82,2.01,1.39,1.49,0.811,0.667,0.362,0.641,0.913,0.222,-0.0537,0.346,0.292,1.58,0.839,-0.0231,0.0102,0.41
AGAACGAGGGCACGCTAAGTTGATAGCAGAGTAG,4.41,3.93,1.79,0.754,0.364,1.11,0.0616,1.3,-0.579,2.51,1.19,2.2,2.4,1.74,1.49,1.97,0.0343,1.42
TCTTTTAGATCAAGCAGGTTAAGAAAGCCTGAGT,1.41,0.619,0.997,1.17,-0.29,0.774,0.132,0.889,-0.0558,0.269,0.0271,0.216,0.212,1.19,0.49,0.401,-0.436,0.0126
CCTTACTGGTCACTGACAGGTTATAGCATTTGGA,1.41,0.777,0.395,0.913,1.46,0.611,0.48,0.74,1.52,1.72,1.55,1.76,1.32,0.856,0.874,0.492,0.796,0.63
AGAACGAGGGCACGCTGAGTTGCTAGCAGAGTAG,4.16,3.97,-0.0983,-0.499,-0.0627,0.539,-0.605,0.617,-0.905,2.43,0.875,1.48,1.95,1.69,1.1,1.51,-0.328,1.42
TCAGACAGTTGAAGGTAACTCAGGTACGCAGTCG,2.22,0.0381,-0.122,-0.183,0.684,0.701,0.165,0.843,-0.196,0.547,-0.0141,0.206,0.167,1.29,0.943,1.17,0.195,0.508
TCATATAGGTAGTACAGGTGAAAGTCGGCATCTA,2.26,1.52,1.27,1.09,1.08,0.715,0.204,1.16,1.16,0.562,0.475,0.549,0.317,1.32,1.02,0.404,0.361,0.606
CAAACTAGTTCAAAGGTCAAAGTCGAGCCAACCA,3.06,5.87,1.03,1.34,6.05,6.85,3.08,8.58,3.93,5.27,4.9,7.49,6.13,3.58,9.59,4.16,1.06,3.89
TCTCGGAGGAAACGAAGGTCAGAGCTTTCCAGAG,0.867,-0.0763,-1.61,-1.24,0.766,0.848,-0.378,1.7,-0.763,2.03,2.69,1.88,1.53,-0.239,1.5,1.38,-0.547,-0.0279
ATCGAAAGGTCGAGGAGAGTATAGAGAAAGGGAA,0.194,1.22,1.53,0.209,1.53,2.33,0.36,2.76,0.436,3.9,2.25,4.13,3.86,0.539,4.21,1.94,-0.151,0.103
CCTAGCAGACCAGGGTCACTCAAGCATTTCGCTT,-0.221,0.416,-0.792,-1.1,0.914,2.63,-0.0947,3.3,-0.0324,2.32,2.68,2.86,1.84,0.63,3.24,2.75,0.798,1.37
TCGAGTAGGTTAGTTGGGGCATTCAGCCAACATA,2.05,1.73,-0.651,-0.228,0.105,-0.283,-0.15,0.117,-0.0281,0.529,0.525,-0.065,-0.0945,0.0825,-0.226,1.01,-0.251,-0.0385
TCATATAGGTAATACAGGTGAAAGTTGGCATCTA,4.09,3.7,1.17,1.27,1.53,1.23,0.642,1.77,1.84,0.87,0.923,1.02,0.788,1.86,1.69,1.19,0.467,0.572
CAAACTAGGTCAAGAGGCCAAAGTCCGCTTCCCG,8.03,8.06,1.13,0.602,1.8,1.56,0.34,2.68,0.79,3.93,3.79,4.65,4.83,1.85,2.98,2.75,0.986,1.03
ATCGAAAGGTCCAGGTGAGTATAGAGAAAGGGAA,0.212,0.948,0.53,0.059,0.583,0.112,0.251,0.303,0.409,1.24,0.976,0.8,0.946,0.31,0.494,0.94,0.905,0.121
CTCGAAAGGTCGTGCTCAAGTGAGTATACCAAAC,0.992,1.58,1.46,0.784,1.8,3.15,0.371,3.74,-0.14,3.97,2.33,4.27,3.66,2.31,4.62,2.31,-0.0165,1.15
TCTGCTAGGTCAACGATGGGCAGCTAATCTGCTA,4.14,4,1.49,-0.401,0.59,0.836,-1.21,1.73,-1.18,4.19,2.74,3.94,5.25,0.549,2.44,2.63,0.424,-0.398
CTACTAAGGTGAACAAGGTCGTTGATTACTATTC,3.87,3.07,0.656,0.383,1.12,3.22,2.35,3.18,0.606,2.4,2.33,2.35,1.64,1.81,2.34,3.61,2.82,2.67
CCTAATGGGCCATTCAGAGGTCATTGATCATATG,2.5,2.39,0.168,0.266,2.02,4.59,1.84,4.39,0.847,3.27,4.03,4.62,2.88,1.45,4,3.16,1.19,3.03
ACCAGCAGGCCAAGTTTGGGTCACTCAAACAAAG,-0.512,0.814,-0.754,-1.36,0.25,0.747,-0.419,1.27,-0.97,1.89,2.33,2.44,1.51,-0.217,0.731,2.61,0.952,0.435
CTCGAAAGGTCTGTTGAGGTGAGTATACGGATAA,-0.464,0.358,0.678,0.237,0.0956,0.48,-0.39,1.61,-0.325,1.47,0.88,0.827,1.16,-0.237,0.536,4.3,1.12,-0.104
GAGACTGGGGCAAAGCAGGTTACCATAAGGTTGG,5.26,5.09,0.833,0.122,1.16,0.725,0.197,1.26,-0.331,1.14,1.54,0.842,0.776,-0.396,0.474,3.14,0.644,-0.202
AGAATGAGGTTATACGTAGATCTGGGAAGAAAGT,3.58,2.08,0.645,0.965,0.546,0.994,0.44,1.5,-0.128,1.23,0.334,1.39,0.958,1.1,1.94,2.03,0.225,0.724
GCCCGGAGGACAAGGTCAGAGCTTTGTCCGTAGA,-0.658,0.093,-1.17,-2.1,0.821,1.56,-0.306,2.17,-1.21,3.16,3.19,2.99,3.62,0.344,2.04,2.92,1.67,0.864
CAGCCAAGGTCAGGGCCAGTATAGGAGGAACGTT,1.56,2.1,-0.336,-0.871,2.33,2.13,0.199,3.09,0.299,4.73,3.64,4.92,5.59,1.64,4,3.36,1.78,0.93
CCTTACGGGTCACTCCAGGTGATAGCATCGGAGT,2.72,3.72,-0.0866,-0.18,1.04,3.75,0.145,3.53,0.42,3.51,2.96,4.43,4.29,1.6,4.45,4.81,0.559,1.16

# Reference: the supplement of paper PMC6555819
